The panel holds about 83,000 compounds, 20% with a hit somewhere; the sample as a whole holds those more often.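 How to read the values: 0–100, growth inhibition (40 = 60% inhibited); 0, no net growth; -100 to 0, cell death (-40 = 40% of starting cells died; -100 = all dead).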 Activity calls are given as the source filed them. The calls were made as follows: active = growth percent below 10; inactive = the rest.
Assays:
Experiment in all cases: NCI-60 one-dose screen, 48 h (100 = growth as untreated, 0 = no growth, -100 = all killed)
Settings in all cases: 10 µM unless noted
BT-549 breast = tested on: BT-549 breast
MDA-MB-435 melanoma = tested on: MDA-MB-435 melanoma
SW-620 colon = tested on: SW-620 colon
MCF7 breast = tested on: MCF7 breast
HCT-116 colon = tested on: HCT-116 colon
HCC-2998 colon = tested on: HCC-2998 colon
KM12 colon = tested on: KM12 colon

Measured: growth

CN1CCN(Cc2ccc(NC(=O)c3cncc(C#Cc4ncc5cnccn45)c3)cc2C(F)(F)F)CC1
inactive: BT-549 breast 63.7% | MDA-MB-435 melanoma 39.3% | SW-620 colon 22% | MCF7 breast 36% | HCT-116 colon 16.6% | HCC-2998 colon 43.1% | KM12 colon 13.2%

C#CC[C@@H]1C[C@]2(C)[C@H]3CC[C@@H]4[C@H]5C(C(=C)C)CC[C@]5(C(=O)NCCCCCCCCN)CC[C@@]4(C)[C@]3(C)CC[C@H]2C(C)(C)[C@H]1OC(C)=O (stereo partly drawn)
active: SW-620 colon -2.59% | MCF7 breast -18.9% | HCT-116 colon -88.5%
inactive: BT-549 breast 97.5% | MDA-MB-435 melanoma 76.5% | HCC-2998 colon 91.1% | KM12 colon 61.9%

Fc1cnccc1-c1nc2ccc3[nH]ncc3c2c2c1CCCC2
active: HCT-116 colon 7.21%
inactive: BT-549 breast 16.1% | MDA-MB-435 melanoma 10.4% | SW-620 colon 14.6% | MCF7 breast 34.7% | HCC-2998 colon 37.5% | KM12 colon 18.4%

COC(=O)C(CCC(=O)CCl)N1C(=O)c2ccccc2C1=O (stereo not drawn)
inactive: BT-549 breast 55.7% | MDA-MB-435 melanoma 35.2% | SW-620 colon 32.9% | MCF7 breast 26.2% | HCT-116 colon 25% | HCC-2998 colon 89.4% | KM12 colon 101%

Reference: PubChem BioAssay (NCI)
